# Screens deposited in PubChem BioAssay by National Center for Advancing Translational Sciences (NCATS).
# Sampled rows, rich in hits. Any-hit rate of the full collection: about 3.6%.
# AmpC inh no detg – blocks E. coli AmpC beta-lactamase in detergent-free assay | Potency, µM (highest dose often 57.1 µM), for the others: at the highest dose activity change, negative = inhibition, most hits filed as inhibitors | P00811 | 330,000 compounds, 0.52% hits | AmpC nitrocefin hydrolysis, absorbance 480 nm, 0.0001% Triton;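 further: plate controls were no compound for no effect and no enzyme for full effect; nearly all actives have a fitted effect of over 20% in size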
# Target sequence (P00811 whole entry, looked up): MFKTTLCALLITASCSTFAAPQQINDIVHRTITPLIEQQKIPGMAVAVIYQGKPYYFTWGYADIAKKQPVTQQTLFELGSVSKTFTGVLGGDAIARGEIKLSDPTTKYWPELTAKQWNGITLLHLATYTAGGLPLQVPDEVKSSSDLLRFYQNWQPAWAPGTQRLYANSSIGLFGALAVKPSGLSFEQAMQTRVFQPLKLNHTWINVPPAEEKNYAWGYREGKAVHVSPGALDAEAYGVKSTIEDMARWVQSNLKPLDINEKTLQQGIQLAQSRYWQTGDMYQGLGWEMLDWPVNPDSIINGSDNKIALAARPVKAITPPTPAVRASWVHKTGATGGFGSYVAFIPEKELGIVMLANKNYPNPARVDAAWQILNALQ
#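 AmpC (5.3 nM in the dispensed reagent) in 20 mM phosphate pH 7.0 with 0.01% (detergent screen) or 0.0001% Triton X-100 was preincubated with compounds for 15 min at room temperature. Nitrocefin was then added from an 800 uM solution, and hydrolysis was followed at 480 nm.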
# Sm TGR block – S. mansoni TGR enzyme inhibition; Q962Y6; purified TGR, DTNB reduction, TNB absorbance 405 nm; Potency, µM (highest dose often 114 µM), for inactives: top-dose activity change, negative = inhibition, actives largely listed as inhibitors; 360,000 compounds, 3% hits; AID 485364; further: nearly all actives have a fitted effect of over 60% in size
#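 Kinetic colorimetric format: TGR-catalysed, NADPH-driven DTNB reduction monitored via TNB absorbance. Enzyme dispensed at 20 nM; compound exposure 15 min at room temperature before reaction start.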
# AmpC detergent – blocks E. coli AmpC beta-lactamase in detergent assay; AmpC hydrolysis of nitrocefin, absorbance 480 nm, 0.01% Triton; Potency, µM (top dose mostly 114 µM), inactives show top-dose activity change, negative = inhibition, actives largely listed as inhibitors; 370,000 compounds, 0.041% hits; AID 485294;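 further: 0% = no-compound wells and -100% = no-enzyme wells; nearly all actives have a fitted effect of over 25% in size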
#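 20 mM phosphate pH 7.0 + 0.01% (detergent screen) or 0.0001% Triton X-100; 5.3 nM AmpC reagent; cpd preinc 15 min RT; nitrocefin (800 uM stock) to start; A480 q20 s × 4 min; Activity was normalised to no-enzyme and no-compound control wells.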
# Giardia FBPA inh – inhibitors of Giardia lamblia fructose-1,6-bisphosphate aldolase; A8B2U2; purified Giardia FBPA; Potency, µM (top dose mostly 59.6 µM), inactives show top-dose activity, negative = inhibition, usual class: inhibitors; 290,000 compounds, 0.71% hits; AID 2451; further: nearly all actives have a fitted effect of over 55% in size
#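 40 nM FBPA preincubated 10 min at RT with compound (up to 57.5 uM final), then substrate plus GAPDH/TPI/NAD/arsenate coupling and diaphorase/resazurin added. Fluorescence read after 20 min at RT, 525/598 nm.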
# Starred values were filed as active, the others as inactive; ? = inconclusive; · = not tested or not shown; [ ] = dose if it differs, or a comment. The call rests on the fitted dose curve; in most records, active means well fitted curve in the direction sought with a large enough effect; inconclusive means small, poorly fitted or top-dose-only effect, or another doubt; inactive means no such curve, though single readings can be large; an effect the other way counts as inactive or inconclusive. Unless noted, on the % scale 0 is the no-effect control and ±100 the full control effect; potency means the concentration at half of the fitted maximal effect.
SMILES,AmpC inh no detg,Sm TGR block,AmpC detergent,Giardia FBPA inh
Cc1ccc(NS(=O)(=O)c2ccc(Br)s2)nc1,1.7%[2.29 µM],15.8µM*,-4.7%,7.92µM*
Cn1ccnc1Sc1cc(NCCCO)c([N+](=O)[O-])c2nonc12,-26.5%,0.708µM*,-0.5%,-9.9%
Cc1ccc(C(=O)N/C(=C\c2cn(S(=O)(=O)N(C)C)c3ccccc23)C(=O)NCCCN2CCOCC2)cc1,177.9%,-6.9%,-13.1%,9.0%
COc1ccc(OC)c(C2Nc3c(C)cc(C)cc3-c3cc(C)nn32)c1 (stereo unspecified),·,-1.4%,-13.2%,·
CN1c2cccc3cccc(c23)N(C)C1c1cccs1,-33.4%,-28.1%,4.1%,-29.8%
COC(=O)c1sccc1S(=O)(=O)N(CC(=O)NCc1ccc(F)cc1)c1ccc(C)c(C)c1,·,-0.5%,11.3%,·
CNC(=O)CSc1nnc(-c2cccnc2)n1-c1ccc(C)cc1,-7.1%,·,6.0%,-0.9%
O=C(CC(C(=O)O)c1ccc(Cl)cc1)c1ccc(Br)cc1 (stereo unspecified),-13.0%,-3.3%,-0.2%,-1.4%
Cc1cc(-c2ccco2)n(-c2ccccc2)n1,-15.3%,3.98µM*,?,?
COc1cccc(C2C(C(=O)/C=C/c3ccco3)=C(O)C(=O)N2CCN2CCOCC2)c1 (stereo unspecified),12.3%,4.47µM*,8.2%,?
N#CC1=C(SCc2ccccc2)NC(=O)CC1c1ccco1 (stereo unspecified),-33.3%,35.5µM*,?,-27.7%
CC1C(=O)Nc2ccc(S(=O)(=O)N3CCCCC3)cc2NC1=O (stereo unspecified),·,-5.6%,-1.0%,·
Nc1c(C(=O)NCc2ccco2)c2nc3ccccc3nc2n1CCc1ccccc1F,20.7%,25.1µM*,2.8%,?
CC(=O)Nc1ccc(SCCC2CCCCN2C)cc1 (stereo unspecified),-4.8%,-23.0%,3.0%,-12.8%
COc1cc(SC#N)ccc1N=Cc1c(C)[nH]n(-c2ccc(C)cc2C)c1=O,·,5.7%,6.6%,5.8%
CCOC(=O)c1c(C)[nH]c(O)c1C=Nc1ccccc1,-2.3%,-1.3%,1.9%,-15.4%
CC(C)CC1=C/C(=C/c2ccc(-c3ccccc3)o2)C(=O)O1,31.6µM*,12.6µM*,?,1.2%
O=C1c2ccccc2C(=O)c2ccccc21,·,·,·,3.6%
CC1CCN(S(=O)(=O)c2cc(C(=O)N3CCN(c4cccc(Cl)c4)CC3)n(C)c2)CC1,·,-3.9%,-3.3%,·
Cc1ccc(C(C)(O)CS(=O)(=O)Cc2ccccc2Cl)cc1 (stereo unspecified),-3.3%,50.1µM*,-6.3%,-10.4%
C[C@H](CO)N1C[C@H](C)[C@@H](CN(C)S(=O)(=O)c2ccc(F)cc2)Oc2ccc(NS(=O)(=O)c3ccccc3)cc2C1=O,140.0%,·,·,·
Cn1c(/N=C/c2c(O)ccc3ccccc23)nc2ccccc21,-24.8%,10µM*,5.3%,0.706µM*
O=C(Cc1ccccc1[N+](=O)[O-])Nc1ccc(S(=O)(=O)N2CCCC2)cc1,-45.0%,-2.6%,0.3%,·
CN(C)CCCN1C(=O)C(=O)/C(=C(/O)c2ccccc2)C1c1ccccn1 (stereo unspecified),-11.5%,-19.5%,?,-6.4%
Cc1ccc(-n2c(SCC(=O)NCc3ccco3)nnc2-c2cccnc2)cc1,-1.5%,44.7µM*,-8.2%,2.9%
SMILES,AmpC inh no detg,Sm TGR block,AmpC detergent,Giardia FBPA inh
CC(=O)NC(Cc1ccc(N(CCCl)CCCl)cc1)C(=O)NC(CC(C)C)C(=O)O (stereo unspecified),-10.6%,28.2µM*,8.5%,-26.4%
C=CCNc1nnc(SC2CC(=O)N(c3ccc(OC)cc3)C2=O)s1 (stereo unspecified),-15.8%,2.82µM*,-11.9%,-13.2%
Cc1c(Cl)cccc1NC(=O)CN(C1CCCCC1)S(C)(=O)=O,30.1%,-11.3%,-4.8%,10.9%
Cc1ccc(NC(=O)CN(C)C(=O)COC(=O)[C@@H](NC(=O)c2ccccc2F)C(C)C)cc1,7.2%,·,·,·
Cc1nc([N+](=O)[O-])cn1CC(=O)c1ccc(Cl)cc1,-19.0%,3.6%,?,4.7%
Brc1cccc(C2Nc3cccc4cccc(c34)N2)c1,-28.3%,11.2µM*,1.1%,-10.2%
CCC(Sc1ccc(C(=O)O)cc1)C(=O)O (stereo unspecified),-13.0%,3.1%,-1.4%,4.9%
CCOC(=O)c1ccc(Nc2c(-c3ccc(N(C)C)cc3)nc3nc[nH]n23)cc1,·,-27.0%,1.3%,·
COc1cc(/C=C2\N=C(C)OC2=O)cc(OC)c1OC,-22.3%,17.8µM*,-8.1%,1.9%
COc1ccc(NC(=O)COC(=O)c2ccc(OC)c(S(=O)(=O)N3CCCC3)c2)cc1OC,-17.8%,-15.4%,-0.1%,·
Oc1ccc(Cn2ccnc2)c2cccnc12,-2.2%,22.4µM*,3.1%,?
